Reference: paper PMC9911399, “Two distinct binding modes provide the RNA-binding protein RbFox with extraordinary sequence specificity”
Positions count from the first letter of the chain named. Whole data set: some 16,000 sequences, median “ka relative to ugcaugu” near 0.096, cut for the highest 2% near 0.35. Shown is part of a subset that was picked to be rich in the highest values.

T1: RBFOX1 RRM RbFoxmut (Fox-RRM*) (Homo sapiens, UniProt Q9NWB1 109-208, R118D;E147R;N151S;E152T)
T1 sequence: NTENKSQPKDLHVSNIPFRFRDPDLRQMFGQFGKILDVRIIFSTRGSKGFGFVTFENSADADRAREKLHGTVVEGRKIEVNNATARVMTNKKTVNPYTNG

B1: AUUACUA (DNA:RNA)
RNA: GGGAGACCGGAAUUCAGAUUGUCCAUUACUAUUAAAUCCCGUCGUAGCCACCA
DNA 1: CAATCTGAATTCCGGTCTCCC
DNA 2: TGGTGGCTACGACGGGATT
B2: GGCAUUC (DNA:RNA)
RNA: B1 RNA with A25G, U26G, U27C, C29U, A31C
DNA 1: CAATCTGAATTCCGGTCTCCC
DNA 2: TGGTGGCTACGACGGGATT
B3: GGCAUCC (DNA:RNA)
RNA: B1 RNA with A25G, U26G, U27C, C29U, U30C, A31C
DNA 1: CAATCTGAATTCCGGTCTCCC
DNA 2: TGGTGGCTACGACGGGATT
B4: GUCGGCA (DNA:RNA)
RNA: B1 RNA with A25G, U27C, A28G, C29G, U30C
DNA 1: CAATCTGAATTCCGGTCTCCC
DNA 2: TGGTGGCTACGACGGGATT
B5: GGCACCG (DNA:RNA)
RNA: B1 RNA with A25G, U26G, U27C, U30C, A31G
DNA 1: CAATCTGAATTCCGGTCTCCC
DNA 2: TGGTGGCTACGACGGGATT
B6: GGCAUUG (DNA:RNA)
RNA: B1 RNA with A25G, U26G, U27C, C29U, A31G
DNA 1: CAATCTGAATTCCGGTCTCCC
DNA 2: TGGTGGCTACGACGGGATT
B7: GGCAUCG (DNA:RNA)
RNA: B1 RNA with A25G, U26G, U27C, C29U, U30C, A31G
DNA 1: CAATCTGAATTCCGGTCTCCC
DNA 2: TGGTGGCTACGACGGGATT
B8: CGAUGAA (DNA:RNA)
RNA: B1 RNA with A25C, U26G, U27A, A28U, C29G, U30A
DNA 1: CAATCTGAATTCCGGTCTCCC
DNA 2: TGGTGGCTACGACGGGATT
B9: AAAAUAC (DNA:RNA)
RNA: B1 RNA with U26A, U27A, C29U, U30A, A31C
DNA 1: CAATCTGAATTCCGGTCTCCC
DNA 2: TGGTGGCTACGACGGGATT

molecular target: T1, RBFOX1 RRM RbFoxmut (Fox-RRM*); assay: EMSA; HiTS-Eq, 1 nM pool, 10 min; buffer printed only for the single-RNA assays: 10 mM Tris pH 7.5, 150 mM NaCl, 3.4 mM EDTA, 0.001% NP-40, 30 C; conditions: tags: His6 N-terminal (pET28a); label: 5' 32P
How it was run: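 These values rest on relative association constants, computed from read-count changes of each RNA species versus the control reaction and normalised to the cognate motif. Reads came from free RNA recovered by 8% native PAGE after purified RbFox RRM (wild type or mutant) at increasing concentrations was equilibrated for 10 min in 50 µL with 1 nM of a 5′-radiolabelled pool with 7 randomized nucleotides and DNA-annealed flanks.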

First: B1
Second: B2
The binding signal of the first is higher: 0.129 KA relative to UGCAUGU for the first, 0.119 KA relative to UGCAUGU for the second.

First: B3
Second: B4
The binding signal of the first is higher: 0.229 KA relative to UGCAUGU for the first, 0.13 KA relative to UGCAUGU for the second.

First: B5
Second: B6
The binding signal of the first is lower: 0.132 KA relative to UGCAUGU for the first, 0.394 KA relative to UGCAUGU for the second.

First: B7
Second: B8
The binding signal of the first is higher: 0.467 KA relative to UGCAUGU for the first, 0.123 KA relative to UGCAUGU for the second.

B9 was tested, and the binding signal was 0.076 KA relative to UGCAUGU.
